Assay results published in PubChem BioAssay (EPA / NIEHS).
Inconclusive results are not listed. Active and inactive are the calls of the source. Rule for the calls: active = hit-call score of the fitted dose curve at least 0.9, where 1 is the maximum; inconclusive = response in the unintended direction; inactive = score below 0.9.

Test system: frog Estrogen Receptor (ESR1), gene 398734
Experiment: ATG_frER1_XSP1: Attagene TRANS-FACTORIAL Multi-Species (XSP1) HepG2 Assay for frog Estrogen Receptor (ESR1) (AID 2283777)
Outline: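 Transient MRTU transfection, HepG2 (human liver); 24 h dosing, 3 nM 6α-fluorotestosterone co-added; RNA → RT-PCR → 6-FAM labeling → CE; upward activity vs DMSO.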

| Compound | outcome | AC50 |
| --- | --- | --- |
| Cc1oc(-c2ccccc2)nc1CCOc1ccc(C[C@H](Nc2ccccc2C(=O)c2ccccc2)C(=O)O)cc1 | inactive |  |
| CCC(C)(C)C1CCC(O)CC1 (stereo not drawn) | inactive |  |
| CC[C@H](c1ccc(O)cc1)[C@@H](CC)c1ccc(O)cc1 |  | 0.0764 nM (active) |
